Screening results (PubChem)
TCR act – activators of T cell receptors. AID 504894. primary human leukocytes, anti-CD3, IL-2 HTRF, 48 h. 330,000 tested, under 10 active. Potency, µM (top dose mostly 9.22 µM), inactives show at the top dose activation of IL-2 secretion, hits mostly activators; also: % of control where 0% means no effect
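TCR engagement came from a-CD3 beads alone, with compounds added to primary human leukocytes for 48 hr. Secreted IL-2 bridged europium cryptate- and d2-labelled anti-IL-2 antibodies, giving FRET emission at 665nm after 320nm excitation.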
GLS inhibitor – glutaminase GLS (human) inhibition | Potency, µM (doses to about 45.5 µM), for the others: at the top dose activity change, negative = inhibition, actives largely listed as inhibitors | O94925 | GLS enzymatic activity, qHTS titration | hit rate 0.21% among 410,000; also: potency is read from the fitted curve at half-maximal effect; % is scaled to controls: 0 for no effect and ±100 for the full control effect
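Compounds were pin-transferred onto hKGA, after which L-glutamine (1 mM solution) and a detection mix of glutamate oxidase, HRP and Amplex Red were added. Initial and 30 min RT fluorescence reads were collected.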
BRCA1 expr act – increases BRCA1 expression; Potency, µM (highest dose often 46.1 µM), inactives show at the top dose activation, most hits filed as activators; MCF7-BRCA1-FFLuc reporter, luminescence, 48 h; response scale: scaled: vehicle 0%, 10 µM genistein 100%; hit rate 1.1% among 380,000; also: potency is read from the fitted curve at half-maximal effect; nearly all actives have a fitted effect of over 80% in size
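48 h compound treatment of MCF7-BRCA1-FFLuc cells (phenol-red free MEM, 37 °C), then 15 min with luciferase substrate and luminescence imaging.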
p53 reactivation – restores transcriptional activity of mutant p53; Potency, µM (doses to about 92.2 µM), for inactives: at the top dose activity change, positive = activation, hits mostly activators; H1299 p53-A138V BP100-luciferase reporter, luminescence, 24 h; hit rate 0.063% among 320,000; also: potency is read from the fitted curve at half-maximal effect; % of control where 0% means no effect; nearly all actives have a fitted effect of over 45% in size
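p53-null H1299 cells stably carrying temperature-sensitive p53-A138V and a BP100-luciferase reporter were pinned with compounds (4-point, 1:5 series) and held 24 hrs at 37 deg C. Luminescence was read 10 min after detection reagent.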
TSHR antagonist – blocks TSH signaling through the human TSH receptor | P16473 | TSHR-expressing cells, TSH-stimulated cAMP HTRF, 2 h; hits give low values | activity change, negative = inhibition, % at 11.5 µM | hit rate 0.2% among 330,000 | AID 504810;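 active = activity change below a set negative limit, meaning inhibition stronger than a set level, cut at about -70% in these data; inconclusive = activity change between two set negative limits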; also: % is scaled to controls: 0 for no effect and ±100 for the full control effect
Target sequence (P16473 whole entry, looked up): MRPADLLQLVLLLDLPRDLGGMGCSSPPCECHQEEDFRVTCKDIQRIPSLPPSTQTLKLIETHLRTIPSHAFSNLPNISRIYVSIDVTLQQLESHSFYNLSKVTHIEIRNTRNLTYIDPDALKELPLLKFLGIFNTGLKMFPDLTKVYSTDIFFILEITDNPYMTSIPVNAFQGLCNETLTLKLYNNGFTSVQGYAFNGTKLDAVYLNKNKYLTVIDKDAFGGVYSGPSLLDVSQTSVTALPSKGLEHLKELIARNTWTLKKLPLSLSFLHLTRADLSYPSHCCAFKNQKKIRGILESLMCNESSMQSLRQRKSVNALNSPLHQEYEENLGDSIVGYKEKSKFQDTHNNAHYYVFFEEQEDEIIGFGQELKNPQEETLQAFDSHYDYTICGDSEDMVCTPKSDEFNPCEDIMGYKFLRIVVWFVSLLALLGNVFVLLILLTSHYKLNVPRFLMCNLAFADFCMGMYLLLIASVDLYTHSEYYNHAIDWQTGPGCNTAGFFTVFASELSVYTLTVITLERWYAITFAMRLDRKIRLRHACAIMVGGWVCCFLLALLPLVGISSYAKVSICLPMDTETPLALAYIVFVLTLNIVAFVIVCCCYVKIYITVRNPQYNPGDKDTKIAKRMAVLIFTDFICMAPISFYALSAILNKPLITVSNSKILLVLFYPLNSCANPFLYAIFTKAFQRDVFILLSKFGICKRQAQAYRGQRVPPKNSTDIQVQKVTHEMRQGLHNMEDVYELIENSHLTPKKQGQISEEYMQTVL
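Cell-based HTRF cAMP assay; TSHR cells + compound, TSH EC80 (4nM final), 2 h, 37 deg C. Lysis with anti-cAMP cryptate and cAMP-d2, 30 min RT, read 665/620 nm.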
N370S GC – inhibits or activates N370S mutant glucocerebrosidase; AID 2101; P04062; hit rate 0.092% among 330,000; N370S GC spleen homogenate, 4MU-glucoside fluorescence; Potency, µM (highest dose often 59.4 µM), inactives show top-dose activity change, negative = inhibition, hits mostly inhibitors;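 also: potency is read from the fitted curve at half-maximal effect; 0% = full enzyme activity and -100% = no enzyme basal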
* hit, by the source's call; ? = inconclusive; · = no result given; [ ] = another dose, or the depositor's remark. Compounds with a hit are over-represented: about 1.4% of the library has one in this group of screens. Unless noted, calls follow the shape of the dose curve; as a rule, active = well fitted curve in the direction sought with a large enough effect; inconclusive = small, poorly fitted or top-dose-only effect, or another doubt; inactive = no such curve, though single readings can be large; an effect the other way counts as inactive or inconclusive.

SMILES	TCR act	GLS inhibitor	BRCA1 expr act	p53 reactivation	TSHR antagonist	N370S GC
CC(C)c1ccc(OCC(=O)N2CCCCCC2)c(Br)c1	-4%	?	10µM*	2%	-14	·
Cc1onc(-c2ccccc2Cl)c1C(=O)NCc1ccco1	-1%	10µM*	0%	-2%	8	0%
Cc1nn(-c2ccccc2)c(Cl)c1/C=C1\SC(=S)N(CCCCCC(=O)O)C1=O	-2%	8%	-38%	2%	-19	-6%
COc1cc(OC)c2c(c1)OC1Cc3cc(OC)c(OC)cc3C2O1 (stereo not drawn)	·	·	·	·	·	-8%[12.8 µM]
COc1cccc(/C=N/NC(=O)NC23CC4CC(CC(C4)C2)C3)c1O	2%	?	-55%	·	·	·
CCn1c(CNC(C)=O)nnc1SCC(=O)c1ccc(Br)cc1	4%	7%	3%	11%	0	4%
COCCNC(=O)c1ccc2c(Cl)c3c(nc2c1)CCC3	-5%	1%	5µM*	17%	11	-6%
Cc1ccc(/C=N/NC(=O)c2nn(C)cc2Cl)cc1	1%[46.1 µM]	17%	?	?	-1	8%
Cn1c(C(=O)NC2CCCCC2)cc2sccc21	·	-8%	5.6µM*	?	-15	-5%
CS(=O)(=O)c1ncc(Cl)c(C(=O)Nc2ccc(OC(F)F)cc2)n1	-3%	18%	-90%	-10%	-74*	-18%
C/C(=N\NC(=O)c1ccco1)c1ccc(-c2ccccc2)cc1	3%	-13%	8.9µM*	?	-13	-3%
Cc1ccc(-c2c(C)n3c4c(=O)n(C)c(=O)n(C)c4nc3n2CCCO)cc1	·	-5%	-44%	·	·	·
Cc1cc(C(=O)COc2cccc([N+](=O)[O-])c2)c(C)n1C1CC1	-3%	3%	7.1µM*	?	-38	·
Nc1c(C(=O)N2CCCCC2)sc(=S)n1-c1ccccc1	1%	-8%	8%	0%	19	-4%
COc1cc(/C=C/c2ccc3ccccc3n2)cc(OC)c1OC	·	·	4%	·	·	·
O=C(c1cc(COc2ccc(-n3cncn3)cc2)on1)N1CCCC1	13%	-11%	20%	·	·	·
CC(C)(C)NCC(=O)N/N=C/c1ccc(OCc2ccccc2)cc1	-22%	-11%	10µM*	5%	1	-11%
COc1ccc(N2CCCC2)c(NC(=O)c2ccc([N+](=O)[O-])o2)c1	7%	13µM*	-69%	?	-7	-4%
Clc1ccc(-c2csc3ncnc(Sc4nnnn4-c4ccccc4)c23)cc1	·	·	-79%	·	·	·
O=C(Nc1ccc(-c2ccc([N+](=O)[O-])cc2)cc1)c1ccccc1F	-2%	-3%	4%	0%	8	-3%
CO/S(=N\S(=O)(=O)c1ccc(Cl)cc1)c1ccc([N+](=O)[O-])cc1 (stereo not drawn)	·	·	·	·	4	·
CC[n+]1c(/C=C/N(C)c2ccccc2)n(-c2ccccc2)c2ccc(-c3nc4ccccc4s3)cc21	-1%	27%	-87%	-92%	-98*	-26%
CN(C)c1ccc(C=C2C=Cc3ccccc32)cc1	0%	1%	?	·	·	·
Cc1cc(O)c(C=O)c2c1C(=O)Oc1c(COC(=O)/C=C/C(=O)O)c(O)c(C(=O)O)c(C)c1O2	·	·	·	·	·	6%
Cc1cccc(CSc2cn(CC(=O)N3CCOCC3)c3ccccc23)c1	3%[46.1 µM]	-6%	3.5µM*	?	-8	-18%
SMILES	TCR act	GLS inhibitor	BRCA1 expr act	p53 reactivation	TSHR antagonist	N370S GC
COC1=C(C(=O)O)N2C(=O)[C@@H](NC(=O)C(N)C3C=CCC=C3)[C@H]2SC1 (stereo partly drawn)	·	0%	·	·	·	·
CCOC(=O)C1=C(C)N=c2s/c(=C3\C(=O)Nc4ccccc43)c(=O)n2C1c1ccc2c(c1)OCO2 (stereo not drawn)	-44%	3%	-1%	9%	20	-15%
CCCCN(CCCC)c1ncnc2nc[nH]c12	4%	-8%	-21%	-4%	-27	-13%
N/C(=N\OC(=O)CCCc1ccccc1)c1ccccn1	-2%[46.1 µM]	0%	11µM*	26%	-2	7%
Nc1ccc(/C=C/c2nc3ccccc3s2)cc1	·	·	5%	·	·	·
CC(=O)c1nnn(-c2nc(C#N)nc(N3CCOCC3)n2)c1C	·	·	11%	·	·	·
Cc1ccc(CC(=O)Nc2cccc(C)n2)cc1	-6%	3%	10µM*	22%	-2	1%
CO/N=C(/C(=O)N[C@H]1C(=O)N2C(C(=O)O)=C(COC(C)=O)CSC12)c1csc(N)n1 (stereo partly drawn)	·	·	·	·	·	-1%
O=C(CCN1C(=O)/C(=C\C=C\c2ccccc2)SC1=S)Nc1cccc(C(=O)O)c1	2%	1%	6.3µM*	-6%	-13	?
O=C1OC(c2ccc3ccccc3c2O)(c2ccc3ccccc3c2O)c2ccccc21	-10%	11µM*	-54%	·	·	·
Cc1ccc(-n2ncc3c(SCc4ccccc4)ncnc32)cc1	3%[46.1 µM]	11%	4.5µM*	?	-4	0%
Cc1cccc(CNc2ccnc(-c3ccccc3C(F)(F)F)n2)c1	·	·	·	·	·	14µM*
O=c1oc2c(CN3CCOCC3)c(O)ccc2c2ccccc12	-4%	14%	14µM*	8%	4	2%[12.8 µM]
C[C@H](CN1CCCC1)C(=O)c1ccc(C(F)(F)F)cc1	·	-8%	·	·	·	·
O=C1/C(=C/c2ccc(O)cc2)SC(=S)N1Cc1cccnc1	3%[46.1 µM]	-2%	-21%	-2%	0	12%
COc1cc2cc3c4c(cc(OC)c(OC)c4c2cc1OC)CCN3C	·	·	·	·	·	13%
COc1cccc(/C=C2\CCc3ccccc3C2=O)c1	6%	0%	13µM*	?	2	-3%
Cc1ccc(N=C2NC(=O)/C(=C/c3cccn3C)S2)cc1C	1%	-6%	2%	3%	-11	-18%
Cn1c(=O)c([N+](=O)[O-])c(Cl)c2ccccc21	-7%	0%	-91%	-14%	-83*	-1%
Cc1ccc(C)c(NC(=O)C2CCCN2S(=O)(=O)c2ccc3c(c2)CCCC(=O)N3)c1 (stereo not drawn)	·	-5%	16%	·	·	·
c1ccc2oc(-c3ccn[nH]3)cc2c1	5%	3%	4.5µM*	10%	3	9%
